# Experimental data taken from PubChem BioAssay (NCI).
# The panel holds about 83,000 compounds, 20% with a hit somewhere; the sample as a whole holds those more often.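 In brief: 96-well plates, 48 h treatment, single concentration, percent growth endpoint.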 A number with no mark means an inactive call. Calls of active or inactive are those of the source. How the source made its calls: active means growth percent below 10; inactive means the rest.
# Test system: HL-60(TB) leukemia
# Experiment: NCI-60 one-dose screen, 48 h (100 = growth as untreated, 0 = no growth, -100 = all killed)
# Conditions: 10 µM unless noted
row,Structure (SMILES),growth
1,O=C(CSC(=S)N1CCCCC1)Nc1ccccc1,100%
2,O=C(O)CCCN1C(=O)/C(=C/c2cn(-c3ccccc3)nc2-c2ccc([N+](=O)[O-])cc2)SC1=S,83.4%
3,COCCOCCOCCOCCOc1ccc2c(c1)C(=O)c1nc3ncccc3c(=O)n1-2,-64.6% (active)
